Here are results for nine compounds from paper PMC5540273 (PLoS ONE, 2017).

Some test systems named below: PIP5K1A; PIP5K1C; PIP5K2B; PKMYT1; PKN1; PKN2; PLK1; PLK2; PLK3; PLK4; PRKCD; PRKCE; PRKCH; PRKCI; PRKCQ; PRKD1; PRKD2.
Common to all, as to conditions: concentration: 1 μM, replicates: in singlicate; n = 1
The next test deals with T1, PIP5K2C.
T1 construct: gene PIP4K2C

Another test has as its system T2, PKAC-alpha.
T2 construct: gene PRKACA

The next test concerns T3, PKAC-beta.
T3 construct: gene PRKACB
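Also: KINOMEscan kinase panel screen.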

Regarding `Cn1cc(-c2ccc3c(c2)CCN3C(=O)Cc2cccc(Cl)c2)c2c(N)ncnc21` [GSK2606590], the “%Inh” value was 0% with PIP5K1A; 22% in the test with PIP5K1C; 10% in the test on PIP5K2B; 1% with PIP5K2C; 7% in the test with PKAC-alpha; 5% in the test with PKAC-beta. The “%Inh” value was 9% in the test on PKMYT1; 0% in the test with PKN1; 0% in the test on PKN2; 7% in the test on PLK1; 0% with PLK2; 0% with PLK3. For the same compound, the “%Inh” value in the test with PLK4 is listed as 6%; with PRKCD, 15%; with PRKCE it was 0%; with PRKCH, 27%; in the test with PRKCI, 0%; in the test on PRKCQ, 10%. Moreover, the “%Inh” value in the test on PRKD1 and in the test on PRKD2 was 0% each time.
`c1ccc(Oc2ccc(Nc3ccnc4cc(-c5ccc(CNCCN6CCOCC6)o5)ccc34)cc2)nc1` [GW567145]: the “%Inh” value stood at 62% in the test on PIP5K1A; 71% in the test on PIP5K1C; 21% in the test with PIP5K2B; 57% in the test on PIP5K2C; 0% in the test with PKAC-alpha; 0% in the test with PKAC-beta. Besides, the “%Inh” value in the test on PKMYT1, with PKN1, with PKN2, with PLK1, in the test with PLK2 and in the test on PLK3 was 0% throughout. The “%Inh” value in the test on PLK4 was 43%; in the test with PRKCD, 0%; in the test on PRKCE it was 12%; in the test on PRKCH, 4%; in the test with PRKCI, 39%; in the test with PRKCQ it was 4%. Moreover, the “%Inh” value came out at 0% in the test on PRKD1 and 13% in the test with PRKD2.
For `O=C(Nc1n[nH]c2nc(-c3ccc(O)cc3)ccc12)C1CC1` [SB-710363], the “%Inh” value in the test with PIP5K1A was 21%; with PIP5K1C, 83%; with PIP5K2B, 56%; in the test on PIP5K2C it was 0%; with PKAC-alpha it was 0%; in the test on PKAC-beta it was 18%. In addition, the “%Inh” value in the test on PKMYT1 is on record as 0%; in the test with PKN1, 19%; in the test on PKN2, 23%; in the test on PLK1, 0%; in the test with PLK2, 10%; in the test with PLK3 it was 0%. Moreover, the “%Inh” value in the test on PLK4 amounted to 30%; in the test with PRKCD, 37%; in the test with PRKCE, 45%; with PRKCH, 19%; in the test with PRKCI it was 0%; with PRKCQ, 16%. The “%Inh” value in the test on PRKD1 and in the test on PRKD2 was 0% throughout.
Regarding `COc1cccc(C2=C(Nc3ccc(Cl)c(C(=O)O)c3)C(=O)NC2=O)c1` [SB-390769], the “%Inh” value with PIP5K1A was 19%; with PIP5K1C it was 60%; with PIP5K2B, 0%; in the test with PIP5K2C, 28%; in the test on PKAC-alpha, 0%; with PKAC-beta it was 6%. Besides, the “%Inh” value in the test with PKMYT1 was 4%; with PKN1 it was 0%; in the test with PKN2, 0%; in the test with PLK1 it was 0%; in the test on PLK2, 100%; with PLK3, 100%. The “%Inh” value with PLK4 was 1%; with PRKCD it was 0%; in the test on PRKCE it was 32%; in the test on PRKCH, 25%; in the test on PRKCI, 21%; in the test on PRKCQ, 0%. The “%Inh” value in the test with PRKD1 is recorded as 0%; in the test on PRKD2 it was 6%.
In the case of `FC(F)(F)c1ccc(/C=C/c2cncnc2Nc2ccc3[nH]c(Cc4ccccc4)nc3c2)cc1` [GW709199], the “%Inh” value worked out at 32% in the test on PIP5K1A; 30% with PIP5K1C; 0% in the test with PIP5K2B; 38% in the test with PIP5K2C; 0% with PKAC-alpha; 29% in the test with PKAC-beta. The “%Inh” value in the test with PKMYT1 is listed as 25%; in the test on PKN1 it was 0%; in the test with PKN2, 12%; in the test on PLK1 it was 0%; in the test on PLK2, 0%; in the test on PLK3 it was 0%. In addition, the “%Inh” value is 0% with PLK4; 25% with PRKCD; 0% with PRKCE; 0% in the test with PRKCH; 55% in the test with PRKCI; 0% in the test with PRKCQ. The “%Inh” value in the test on PRKD1 was 0%; with PRKD2, 3%.
For `CCn1c(-c2nonc2N)nc2c(C#CC(C)(C)O)nc(OC[C@H](N)c3ccccc3)cc21` [GSK943949], the “%Inh” value turned out to be 0% in the test on PIP5K1A; 90.8% with PIP5K1C; 0% with PIP5K2B; 0% with PIP5K2C; 98% in the test on PKAC-alpha; 97.7% in the test on PKAC-beta. In addition, the “%Inh” value amounted to 19% with PKMYT1; 90.8% with PKN1; 19% in the test with PKN2; 0% with PLK1; 0% in the test with PLK2; 0% in the test with PLK3. Also, the “%Inh” value with PLK4 is 19%; in the test with PRKCD, 96.2%; in the test with PRKCE, 75%; in the test with PRKCH, 97.9%; in the test on PRKCI, 20%; in the test with PRKCQ, 82%. For the same compound, the figures for the “%Inh” value in the test on PRKD1 and with PRKD2 were 7% and 17%, respectively.
Consider `Cc1cccc(Nc2nc(N[C@H]3CCNC3)ncc2C(N)=O)c1.Cl` [GSK2197149], for which the “%Inh” value with PIP5K1A is 47%; in the test on PIP5K1C, 76%; in the test on PIP5K2B, 65%; with PIP5K2C, 0%; in the test on PKAC-alpha, 19%; with PKAC-beta, 0%. Also, the “%Inh” value is listed as 0% with PKMYT1; 3% in the test with PKN1; 14% in the test with PKN2; 0% with PLK1; 1% with PLK2; 0% in the test on PLK3. The “%Inh” value came to 0% in the test on PLK4; 58% with PRKCD; 86% in the test on PRKCE; 41% with PRKCH; 0% in the test on PRKCI; 41% in the test with PRKCQ. Also, the “%Inh” value was found to be 49% in the test with PRKD1 and 55% with PRKD2.
Regarding `COc1cccc(NC(=O)NC2CCN(c3ccnc(Nc4cc(OC)c(OC)c(OC)c4)n3)C2)c1` (stereo not drawn) [GSK1379763], the “%Inh” value is 0% with PIP5K1A; 57% with PIP5K1C; 0% with PIP5K2B; 91.1% in the test with PIP5K2C; 0% with PKAC-alpha; 0% with PKAC-beta. Further, the “%Inh” value in the test with PKMYT1 is listed as 64%; with PKN1, 0%; in the test with PKN2, 0%; in the test with PLK1, 15%; in the test on PLK2, 0%; in the test on PLK3 it was 12%. Besides, the “%Inh” value in the test with PLK4 is 48%; in the test on PRKCD, 0%; with PRKCE, 14%; in the test on PRKCH, 0%; in the test on PRKCI it was 0%; in the test with PRKCQ it was 0%. The “%Inh” value in the test on PRKD1 and with PRKD2 was 0% each time.
As for `Cc1ccc(C)c(NC(=O)NC2CCN(c3ccnc(Nc4ccc(F)cc4)n3)C2)c1` (stereo not drawn) [GSK1379720], the “%Inh” value with PIP5K1A is on record as 0%; in the test on PIP5K1C it was 65%; with PIP5K2B it was 38%; in the test with PIP5K2C, 47%; in the test with PKAC-alpha, 0%; in the test with PKAC-beta it was 0%. In addition, the “%Inh” value with PKMYT1 turned out to be 5%; in the test on PKN1, 0%; in the test with PKN2, 0%; in the test with PLK1, 0%; in the test on PLK2, 0%; in the test on PLK3 it was 0%. In addition, the “%Inh” value with PLK4 worked out at 0%; in the test with PRKCD, 0%; with PRKCE it was 15%; with PRKCH, 0%; with PRKCI it was 13%; with PRKCQ it was 0%. Also, the “%Inh” value in the test on PRKD1 and in the test with PRKD2 was 0% throughout.
